Test results as given in PubChem BioAssay (NCI).
This is part of a sample that, as a whole, favours compounds with a hit. Of some 79,000 tested, about 15% had one in any assay. No stated cut-off is given here; in the data, active means growth inhibition above about 70%; inactive means the rest.

How the values were obtained:
[1] = NCI Yeast Anticancer Drug Screen. Data for the wt1 strain (AID 149);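 further: 0% = growth of vehicle-treated wt1 cultures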; details: S. cerevisiae wt1 strain (SPY 50644) growth inhibition, active compounds read high
In short: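 Measured: growth of wt1 yeast under compound versus vehicle treatment, reported as inhibition.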

[2] = NCI Yeast Anticancer Drug Screen. Data for the mgt1 strain (AID 153); details: S. cerevisiae mgt1 mutant growth inhibition, active compounds read high
In short: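 Growth inhibition relative to vehicle controls was scored for the mgt1 yeast strain after compound exposure.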

[3] = NCI Yeast Anticancer Drug Screen. Data for the rad50 strain (AID 155);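 further: 0% = growth of vehicle-only cultures of the same strain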; details: S. cerevisiae rad50 strain growth inhibition, active compounds read high
In short: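 Growth of the mutant yeast was measured after compound exposure and referenced to vehicle-treated cultures.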

[4] = NCI Yeast Anticancer Drug Screen. Data for the mec2-1 strain (AID 157); details: S. cerevisiae mec2-1 strain, active compounds read high
In short: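 Growth inhibition is read against vehicle-treated controls after compound exposure of the mec2-1 yeast strain, which is defective in DNA damage repair or cell cycle control.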

[5] = NCI Yeast Anticancer Drug Screen. Data for the rad14 strain (AID 159);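 further: 0% = growth of vehicle-treated control cultures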; details: S. cerevisiae rad14 strain growth inhibition, active compounds read high
In short: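 Here, inhibition of yeast growth was measured after compound exposure, using a strain with a genetic defect in DNA damage repair and vehicle-treated cultures as the reference.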

[6] = NCI Yeast Anticancer Drug Screen. Data for the sgs1 mgt1 strain (AID 161);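 further: 0% = growth of cultures given vehicle only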; details: S. cerevisiae sgs1 mgt1 strain, active compounds read high
In short: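 This yeast growth screen uses a strain with defined DNA-repair lesions; compound-treated growth is compared with vehicle-treated growth.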

[7] = NCI Yeast Anticancer Drug Screen. Data for the CLN2oe strain (AID 163);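 further: 0% = growth of vehicle-only control cultures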; details: S. cerevisiae CLN2oe strain, active compounds read high
In short: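 Compound-treated yeast; growth vs vehicle ctrl = % inhibition. Genetically altered strain (cell-cycle control).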

[8] = NCI Yeast Anticancer Drug Screen. Data for the cln2 rad14 strain (AID 165);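 further: 0% = growth equal to vehicle treated cultures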; details: S. cerevisiae cln2 rad14 strain, active compounds read high
In short: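 Growth inhibition, relative to vehicle-treated controls, is the read-out. The test organism is a yeast strain with defined genetic alterations, cln2 rad14.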

[9] = NCI Yeast Anticancer Drug Screen. Data for the bub3 strain (AID 167); details: S. cerevisiae bub3 mutant strain, active compounds read high
In short: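 Whole-cell yeast assay. The mutant strain was incubated with compounds, and growth inhibition was determined by comparison with vehicle-treated cells.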

[10] = NCI Yeast Anticancer Drug Screen. Data for the sgs1 strain (AID 173);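 further: 0% = growth of vehicle-only control cultures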; details: S. cerevisiae sgs1 mutant, active compounds read high
In short: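 Compounds applied to genetically altered yeast; growth compared with vehicle-treated cultures to give % inhibition.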

[11] = NCI Yeast Anticancer Drug Screen. Data for the mlh1 rad18 strain (AID 175); details: S. cerevisiae mlh1 rad18 strain growth inhibition, active compounds read high
In short: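 Cells of a genetically altered yeast strain, deficient in DNA damage repair, were treated with compound. Their growth was then compared with that of vehicle-treated cultures to give inhibition.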

[12] = NCI Yeast Anticancer Drug Screen. Data for the rad18 strain (AID 177); details: S. cerevisiae rad18 mutant growth inhibition, active compounds read high
In short: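 Compounds are applied to a repair-deficient yeast strain, and growth is compared with that of vehicle-treated cultures to give percent inhibition.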

[13] = at 5.0 µM (retest, dose inferred, filed as 0.5)
[14] = at 50.0 µM (retest, dose inferred, filed as 5.0)

Measured: growth inhibition

O=S(=O)(Oc1c(Cl)cc(Cl)cc1Cl)c1ccccc1
inactive: [1]; at 1.2 µM -4% | [1]; at 3.7 µM -7% | [1]; at 11.0 µM -9% | [1]; at 33.0 µM -11% | [1]; at 100.0 µM -5% | [2]; at 1.2 µM -3% | [2]; at 3.7 µM -5% | [2]; at 11.0 µM -2% | [2]; at 33.0 µM 9% | [2]; at 100.0 µM 30% | [3]; at 1.2 µM 0% | [3]; at 3.7 µM 3% | [3]; [13] 8% | [3]; at 11.0 µM 10% | [3]; at 33.0 µM 14% | [3]; [14] 12% | [3]; at 50.0 µM 10.2% | [3]; at 100.0 µM 14% | [4]; at 1.2 µM -4% | [4]; at 3.7 µM -1% | [4]; [13] -9% | [4]; at 11.0 µM 1% | [4]; at 33.0 µM 4% | [4]; [14] 20% | [4]; at 50.0 µM 40.5% | [4]; at 100.0 µM 13% | [5]; at 1.2 µM 0% | [5]; at 3.7 µM 0% | [5]; at 11.0 µM 8% | [5]; at 33.0 µM 11% | [5]; at 100.0 µM 12% | [6]; [13] 2% | [6]; [14] 47% | [6]; at 50.0 µM 66.3% | [7]; at 1.2 µM -1% | [7]; at 3.7 µM -4% | [7]; at 11.0 µM -14% | [7]; at 33.0 µM -14% | [7]; at 100.0 µM -8% | [8]; [13] -18% | [8]; [14] 20% | [8]; at 50.0 µM -33.5% | [9]; at 1.2 µM -1% | [9]; at 3.7 µM -4% | [9]; [13] 0% | [9]; at 11.0 µM -2% | [9]; at 33.0 µM 0% | [9]; [14] -8% | [9]; at 50.0 µM 55.4% | [9]; at 100.0 µM 14% | [10]; at 1.2 µM -3% | [10]; at 3.7 µM -1% | [10]; at 11.0 µM 11% | [10]; at 33.0 µM 22% | [10]; at 100.0 µM 11% | [11]; [13] -7% | [11]; [14] 56% | [11]; at 50.0 µM 63.6% | [12]; at 1.2 µM -3% | [12]; at 3.7 µM 4% | [12]; at 11.0 µM 12% | [12]; at 33.0 µM 19% | [12]; at 100.0 µM 30%
